107 sequences from PubChem BioAssay AID1508600 (Functional Genomics Laboratory (NCATS/FGL), 2020) can be followed below.

The whole screen tested about 53,000 sequences, of which about 3,700 (7%) were called active. This excerpt belongs to a sample that is enriched for actives. Values without a mark were called inactive.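 How the source made its calls: active means gene knockdowns whose robust z-score for IL-1 alpha signal is at least 2 or at most -2, so actives lie on both sides; inactive means the rest.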

This assay in a line: Components of the Cytosolic LPS Sensing Pathway: Gene Identification via Genome-wide siRNA Screen.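 Further: robust z of the log signal after scaling to non-targeting control siRNA wells of the plate.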 The following applies: RAW264.7 macrophages, IL-1a HTRF, actives lie on both sides, screened at 100 nM (by protocol), cells primed 5 h with Pam3CSK4 first. In a few lines: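 Using IL-1a HTRF as read-out, the screen measured release from RAW264.7 cells after 48h siRNA knockdown (100 nM), 5 h Pam3CSK4 priming and 24 h cytosolic LipidA. Values were expressed relative to negative-control wells as robust z-scores.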
On the technique in general: TR-FRET usually uses a lanthanide donor and a delayed reading to cut background.
For the sequence GGUUAAAGUUAAAUCUGUCTT against C6, the z-score is -2.35 (active).
In the case of GGGAUUGAGAUCCUCAUACTT against Olfr1179, the z-score is 0.125.
In the case of CCUCAAAUUUUGGGUCUCATT against Bcat2, the z-score was -1.48.
With GGAGGAGAUUGUCCAGAAATT against Ecm1 the figure was 1.2; with UGCUGUGGUCACUCCCAUGTT against Olfr457, -2.04 (active); with GGACAGACAAAUACAAGAGTT against Tmco1, 0.428.
To GGAUUUCAUUCCAAACAUGTT against Hbs1l belongs -0.161; to GGGCACAAUUCAAAACUUATT against Pgm2, 1.42; to CCAAUAACUCUAAAUAGGCTT against Trhr, 0.308.
With CGUGCUAAACCAAGACUUATT against Lyplal1 the figure was 1.25.
With GGCGGUCAAGUGAGGUUCUTT against Hhex, the z-score is 3.62 (active).
GCACUCACGAUCAUCUUUGTT against Has1: the z-score was -0.513.
To CCCUAAGUAUAGGAUCGGATT against Macroh2a1 belongs -1.07; to CCUGUUACCCUAUAUUUUGTT against Vmn1r82, -1.02.
In the case of GGACUAUUUGCUGAUGGACTT against Trpc6, the z-score was 2.74 (active).
On to GGAGGAUCUAUACCACGGUTT against Npffr2, for which the z-score is 0.565.
With “GCUCAAAGGACCUCUGAGCTT against Slc29a2” the figure was -1.28.
With GGCAUGGAAUCUGUUGUACTT against Olfr603 the figure was 2.45 (active); with GGAAUCAAAGAUGGAGAGGTT against Galnt3, -0.409; with “GGAACAGUCGUGGUAAAGUTT against Gnl2”, -0.767.
With GGGAACCAGCCAGUUCAAGTT against Ap1g2 the figure was 1.39; with GGUAUGAGAUUACCUUCACTT against 1700037H04Rik, -1.16.
Turning to GGAAGGCCGCAUACUGAUGTT against Scgn, the z-score was -0.218.
GGCAUUGUUUUCAUUGUGGTT against Cldn7: the z-score was -0.0872.
With GGAAAUGAACUCAUAGCCATT against Olfr121 the figure was 0.0495; with CCCUCAAGGCUGAUAAACATT against Il17b, -2.26 (active).
For CGUACAACACGGAAACCUATT against Paqr5, the z-score is -0.448.
Take CGGCCGUCAGCUUCUUUUATT against Olfr283: the z-score was -0.204.
With GGACACUAUGCAAUCACCCTT against Rnf216, the z-score was -0.481.
To GCCCAUCACUUAUAGUGGGTT against Usf2 belongs -0.799; to GGAGUGGAAGAAGAAGUAUTT against Agap3, 0.177.
To GGUGUUUGAUAAUGAAGAGTT against Dnah1 belongs -0.214; to GGCUUUGACAAUCUUUAAGTT against Ergic1, -0.687.
To CCACCUGUGCUACCACUUATT against Rexo4 belongs -2.34 (active); to GGAUGUCCAGAUGUAAAUATT against Vps16, -0.974.
In the case of GCUAAAAAUAAACAGUCGGTT against Pus10, the z-score was -0.642.
To “GGGCUACUAUUCAUUGAUCTT against 4930550L24Rik” belongs 1.94; to GGUAAACCAAACAAAACCATT against Rpl35a, 0.264.
With GAACUGAAGAAGCAGAUUGTT against Isg15 the figure was 0.601; with CCAGAAACGAUGCAUUCAUTT against Olfr124, 2 (active); with CGAGGGAUAAGAGUCUACGTT against Ubxn11, 1.45.
Regarding ACCUGUGAUGGUGGAGACUTT against AF067061, the z-score is 0.577.
For the sequence GGUCUCCAUUUCUUUCUGCTT against Nmd3, the z-score is -0.952.
With GGCUCCUCUCCAAGAAUAUTT against Prr14l the figure was 2.03 (active); with CCAAUAUGCUCAGUAUUACTT against Eya4, -1.36.
With GGUGGAAUACUUGGAGCAGTT against Gstm4 the figure was 2.98 (active); with GGACAACCACUUUAAGCUUTT against Tars2, 1.04.
As to CCGUUGGAUACUGUAGUUCTT against Gpr152, the z-score is 0.023.
Take GGAGACACCAGACCAACAATT against Gm5458: the z-score is 0.242.
With GGGCGACAUCUUUAGCAAATT against Sh3bp4 the figure was -0.0472.
In the case of GGUACAAUGAAAGUCUCACTT against Cnot6, the z-score was -0.0743.
To GCAUAGCAGAGAUGAUUCUTT against Trip12 belongs 2.15 (active); to CGGUAUGUUAUUUUGGUUGTT against Fam216a, -0.236; to GCUGUUUGAGGUCAUUCAUTT against Urb2, 4.71 (active).
To GGUUUGACUAACUUUCCUUTT against Fbxl15 belongs 0.198.
With GGUGUUCAAAAUUCCUGCCTT against Mbl2 the figure was 0.0864.
As to GCACAUGUCUGUGAUUCAATT against St8sia1, the z-score is -0.166.
With GGCUCAGAUACUCUUAUAATT against Aknad1 the figure was -3.24 (active).
With GGACCUAAGCAUUUUACAUTT against Traf2 the figure was -0.143; with GCUACUGCAUUCUCUAUCATT against Actl9, 1.94.
To GGGCAAAAGCUGUUACAAGTT against Ahrr belongs -0.0958; to GCAACGUGGUCUAUGAAUUTT against Disp2, -0.694; to CGGUUCCAACCUUGAAAAATT against H1f10, -0.676.
On to CCUUCAACAGAUCUAGAGUTT against Rexo1, for which the z-score was 2.36 (active).
For the sequence CCCACCAGUAAGGAGUUCATT against Dido1, the z-score is -0.177.
With CGCAGAGAAGGUCAUUAAATT against Il1f5, the z-score was 0.519.
For the sequence GGCUCUAAAUUUUUUGUUCTT against Derl1, the z-score is 0.532.
To GGUCAUGGAUCAGAAAGAATT against Hnrnpd belongs 0.297; to “GGAUCGAGUUUGGUGUAGATT against Usp10”, -1.39; to GGGAAGAGAAUGAGAUAAATT against F7, 3.22 (active).
As to GGACUCCUACAUGAUUGCUTT against Slc52a2, the z-score was -0.362.
To GGAGAAAGUGGACAGGGCUTT against Jph4 belongs 0.00563.
Regarding GGAAUACAUAGCACACGGUTT against Apba2, the z-score is 1.06.
As to GGAAAUUGUGGACAUGAUCTT against Sult1c1, the z-score is -3.27 (active).
On to CCCAAAUACCUACCAUCUCTT against Slc4a9, for which the z-score was -0.44.
In the case of CGUCAUAAAGAAUAGUUCCTT against Ncoa4, the z-score is 0.965.
With GGUCUUCAGAAUCCUCAAUTT against Ap1g2 the figure was -0.4; with GGCCUAGGGAAAGCUAUGGTT against Nat8f3, -2.57 (active).
Turning to GGGAUUUUGUACAUUUUUGTT against Egln3, the z-score is 1.51.
GGAGUCCAAGUUUAAGGAATT against 4930522H14Rik: the z-score was -1.65.
To GCAAUUUUAGUUGGUGGAATT against Ddx24 belongs -0.112; to GGCGAUAAGGAACAGAAGUTT against Ppp3r1, -0.199.
With GCCACUAGUGAAGACAUCCTT against Adamtsl1 the figure was -0.149; with GCGCAGAUAUCCUGGUUUGTT against Dhx36, 2.28 (active); with GGAACAGUCGGCCAUUUAATT against Tmem98, -0.553.
With GGUGAUAUAGCUAUUUUCUTT against Fbxw11 the figure was 0.711; with GGAGUUCAUUGAUCAUUCUTT against Ndufb5, 2.21 (active); with GUACCUCUACUAUUCCUUUTT against Krtap5-2, -0.13.
Turning to GGUAAUCCUGACUUCGUGGTT against Asb17, the z-score was 0.915.
As for GGUGAAGAAGGAGACAAAGTT against Tmem43, the z-score was 0.347.
With CCUUACACUAAGAAAAAGGTT against Rad50 the figure was -0.0689; with GGUGGACAACCAGUUCUACTT against Mapk10, 1.27.
Turning to GGAUGAUGACGACAUUGAUTT against Eef1b2, the z-score is 0.292.
As for GGUCACAUUUAAUGUCACATT against Itgam, the z-score is -0.789.
Turning to GGACAUGGAACUGGAUGAATT against Ciita, the z-score was -2.49 (active).
GGUACAGAACAUGUUCUAATT against Klf4: the z-score is 1.18.
With GGCAGCUUUCCUAUUGAAUTT against Tex19.1 the figure was 0.233; with GGAGCUUAUCAACUACUAUTT against Cltc, -0.181; with GGAAGAAGAACUGAAGACATT against Ctnnbl1, 2.22 (active).
With CCGAUUAAAAGAGUGUUUGTT against Nudt8 the figure was 1.85; with CCAAAAAAGUUAGUUGUGGTT against Phf6, 1.23; with GGGACAUUUCUAUUAGAAUTT against Snx24, -0.95.
GGCAGCCUGAACAUCAAUGTT against S100a13: the z-score was 1.47.
With CGGAUGUGGGCAUUCGUUATT against Fbxl7 the figure was 0.421.
To GGAGUCUGAAGAUGACAUGTT against Rplp1 belongs -0.775.
Regarding GGAAGGAUUCUGGAAACAGTT against 2210409E12Rik, the z-score is -2.1 (active).
With GCAACAAUUCUAACAGCUGTT against Lhfpl5 the figure was -0.138.
